The entries come from a sample that favours the strongest signals as a whole.
Tests used:
Assay in all cases: glycan array binding signal (z-score within array); higher = stronger binding
Settings in all cases: glycan notation: IUPAC condensed, linker removed
Fuc(a1-2)Gal(b1-3)GalNAc = target: Fuc(a1-2)Gal(b1-3)GalNAc
Method in brief: (§1)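 The binding signal is a Z-score computed within each array. Data were drawn from 3228 arrays in the Consortium for Functional Glycomics database, restricted to those with a known protein sequence. Scores were averaged over arrays of the same protein sequence at different concentrations or buffers, and over linkers, and negative values can be taken as non-binding.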

[1] = target: Fuc(a1-2)Gal(b1-3)[Fuc(a1-4)]GlcNAc(b1-3)[Gal(b1-4)GlcNAc(b1-6)]Gal(b1-4)Glc
Method in brief: as §1

[2] = target: Fuc(a1-2)[Gal(a1-3)]Gal(b1-4)GlcNAc(b1-6)GalNAc
Method in brief: as §1

[3] = target: Fuc(a1-2)[GalNAc(a1-3)]Gal(b1-3)GalNAc(a1-3)[Fuc(a1-2)]Gal(b1-4)GlcNAc
Method in brief: as §1

[4] = target: Fuc(a1-2)[GalNAc(a1-3)]Gal(b1-3)GlcNAc
Method in brief: as §1

[5] = target: Fuc(a1-2)[GalNAc(a1-3)]Gal(b1-3)GlcNAc(b1-6)GalNAc
Method in brief: as §1

[6] = target: Fuc(a1-2)[GalNAc(a1-3)]Gal(b1-4)GlcNAc(b1-3)Gal(b1-4)GlcNAc
Method in brief: as §1

[7] = target: Fuc(a1-2)[GalNAc(a1-3)]Gal(b1-4)GlcNAc(b1-3)Gal(b1-4)GlcNAc(b1-3)Gal(b1-4)GlcNAc
Method in brief: as §1

[8] = target: Fuc(a1-2)[GalNAc(a1-3)]Gal(b1-4)GlcNAc(b1-6)GalNAc
Method in brief: as §1

[9] = target: Fuc(a1-2)[GalNAc(a1-3)]Gal(b1-4)[Fuc(a1-3)]GlcNAc
Method in brief: as §1

[10] = target: Gal(a1-3)Gal(b1-3)GlcNAc(b1-6)GalNAc
Method in brief: as §1

Gal(a1-3)Gal(b1-4)Glc = target: Gal(a1-3)Gal(b1-4)Glc
Method in brief: as §1

Gal(a1-4)GlcNAc = target: Gal(a1-4)GlcNAc
Method in brief: as §1

[11] = target: Gal(b1-3)GlcNAc(b1-6)[Gal(b1-3)]GalNAc
Method in brief: as §1

Gal(b1-4)Glc6S = target: Gal(b1-4)Glc6S
Method in brief: as §1

Gal(b1-4)GlcNAc(b1-2)Man = target: Gal(b1-4)GlcNAc(b1-2)Man
Method in brief: as §1

[12] = target: Gal(b1-4)GlcNAc(b1-2)[Gal(b1-4)GlcNAc(b1-4)]Man(a1-3)[Gal(b1-4)GlcNAc(b1-2)Man(a1-6)]Man(b1-4)GlcNAc(b1-4)GlcNAc
Method in brief: as §1

[13] = target: Gal(b1-4)GlcNAc(b1-2)[Gal(b1-4)GlcNAc(b1-4)]Man(a1-3)[GlcNAc(b1-4)][Gal(b1-4)GlcNAc(b1-2)[Gal(b1-4)GlcNAc(b1-6)]Man(a1-6)]Man(b1-4)GlcNAc(b1-4)GlcNAc
Method in brief: as §1

[14] = target: Gal(b1-4)GlcNAc(b1-3)Gal(b1-4)GlcNAc(b1-3)Gal(b1-4)GlcNAc(b1-2)Man(a1-3)[Gal(b1-4)GlcNAc(b1-3)Gal(b1-4)GlcNAc(b1-3)Gal(b1-4)GlcNAc(b1-2)Man(a1-6)]Man(b1-4)GlcNAc(b1-4)[Fuc(a1-6)]GlcNAc
Method in brief: as §1

[15] = target: Gal(b1-4)GlcNAc(b1-6)[Gal(b1-4)GlcNAc(b1-3)]GalNAc
Method in brief: as §1

[16] = target: Gal3S(b1-4)[Fuc(a1-3)]GlcNAc6S
Method in brief: as §1

Gal3S4S(b1-4)GlcNAc = target: Gal3S4S(b1-4)GlcNAc
Method in brief: as §1

GalNAc3S(b1-4)GlcNAc = target: GalNAc3S(b1-4)GlcNAc
Method in brief: as §1

GalNAc6S(b1-4)GlcNAc = target: GalNAc6S(b1-4)GlcNAc
Method in brief: as §1

[17] = target: GlcNAc(b1-2)Man(a1-3)[GlcNAc(b1-2)Man(a1-6)]Man(b1-4)GlcNAc(b1-4)GlcNAc
Method in brief: as §1

GlcNAc(b1-6)GalNAc = target: GlcNAc(b1-6)GalNAc
Method in brief: as §1

Kdn(a2-3)Gal(b1-3)GalNAc = target: Kdn(a2-3)Gal(b1-3)GalNAc
Method in brief: as §1

[18] = target: Man(a1-2)Man(a1-3)[Man(a1-2)Man(a1-6)]Man
Method in brief: as §1

[19] = target: Man(a1-3)[Man(a1-6)]Man(a1-6)[Man(a1-3)]Man(b1-4)GlcNAc(b1-4)GlcNAc
Method in brief: as §1

[20] = target: Neu5Ac(a2-3)Gal(b1-3)GlcNAc(b1-3)Gal(b1-3)GlcNAc
Method in brief: as §1

[21] = target: Neu5Ac(a2-3)Gal(b1-3)GlcNAc(b1-4)Gal(b1-4)Glc
Method in brief: as §1

[22] = target: Neu5Ac(a2-3)Gal(b1-4)GlcNAc(b1-2)Man(a1-3)[GlcNAc(b1-4)][Neu5Ac(a2-3)Gal(b1-4)GlcNAc(b1-2)Man(a1-6)]Man(b1-4)GlcNAc(b1-4)GlcNAc
Method in brief: as §1

[23] = target: Neu5Ac(a2-3)Gal(b1-4)GlcNAc(b1-2)Man(a1-3)[Neu5Ac(a2-3)Gal(b1-4)GlcNAc(b1-2)Man(a1-6)]Man(b1-4)GlcNAc(b1-4)[Fuc(a1-6)]GlcNAc
Method in brief: as §1

[24] = target: Neu5Ac(a2-3)Gal(b1-4)GlcNAc(b1-2)[Neu5Ac(a2-3)Gal(b1-4)GlcNAc(b1-6)]Man(a1-6)[Neu5Ac(a2-3)Gal(b1-4)GlcNAc(b1-2)Man(a1-3)]Man(b1-4)GlcNAc(b1-4)GlcNAc
Method in brief: as §1

[25] = target: Neu5Ac(a2-3)Gal(b1-4)[Fuc(a1-3)]GlcNAc(b1-3)Gal(b1-4)GlcNAc
Method in brief: as §1

[26] = target: Neu5Ac(a2-3)Gal6S(b1-4)GlcNAc
Method in brief: as §1

Neu5Ac(a2-3)GalNAc = target: Neu5Ac(a2-3)GalNAc
Method in brief: as §1

Neu5Ac(a2-6)Gal(b1-4)Glc = target: Neu5Ac(a2-6)Gal(b1-4)Glc
Method in brief: as §1

[27] = target: Neu5Ac(a2-6)Gal(b1-4)GlcNAc(b1-2)Man(a1-6)Man(b1-4)GlcNAc(b1-4)GlcNAc
Method in brief: as §1

[28] = target: Neu5Ac(a2-6)Gal(b1-4)GlcNAc(b1-2)[Neu5Ac(a2-6)Gal(b1-4)GlcNAc(b1-4)]Man(a1-3)[GlcNAc(b1-4)][Neu5Ac(a2-6)Gal(b1-4)GlcNAc(b1-4)Man(a1-6)]Man(b1-4)GlcNAc(b1-4)GlcNAc
Method in brief: as §1

[29] = target: Neu5Ac(a2-6)Gal(b1-4)GlcNAc(b1-3)Gal(b1-4)GlcNAc
Method in brief: as §1

[30] = target: Neu5Ac(a2-6)Gal(b1-4)GlcNAc(b1-3)Gal(b1-4)GlcNAc(b1-3)GalNAc
Method in brief: as §1

Neu5Ac(a2-6)GalNAc = target: Neu5Ac(a2-6)GalNAc
Method in brief: as §1

[31] = target: Neu5Ac(a2-8)Neu5Ac(a2-8)Neu5Ac(a2-8)Neu5Ac(a2-3)[GalNAc(b1-4)]Gal(b1-4)Glc
Method in brief: as §1

[32] = target: Neu5Ac9Ac(a2-3)Gal(b1-4)GlcNAc
Method in brief: as §1

[33] = target: Neu5Gc(a2-8)Neu5Gc(a2-6)Gal(b1-4)GlcNAc
Method in brief: as §1

B1: Cohesin-marm-DC-ASGPR-CRD (protein)
chain: LDITSHHHHHHDDLDAVRIKVDTVNAKPGDTVRIPVRFSGIPSKGIANCDFVYSYDPNVLEIIEIEPGDIIVDPNPDKSFDTAVYPDRKIIVFLFAEDSGTGAYAITKDGVFATIVAKVKEGAPNGLSVIKFVEVGGFANNDLVEQKTQFFDGGVNVGDTTEPATPTTPVTTPTTTDDLDAASCPINWVEHQGSCYWFSRSGKTWPEAERYCQLENTHLVVINSREEQNFVQAHLGSAYTWMGLSDPEGVWKWVDGTDYSSGFQNWKPGQPDDWQGHGLGGGEDCAHFHPDGRWNDDVCQRSYHWVCEAGLTQASQDSH
- glycan array binding signal (z-score) (Fuc(a1-2)Gal(b1-3)GalNAc): -0.443
- glycan array binding signal (z-score) [1]: -0.444
- glycan array binding signal (z-score) [2]: -0.449
- glycan array binding signal (z-score) [3]: 3.71
- glycan array binding signal (z-score) [4]: 2.96
- glycan array binding signal (z-score) [5]: 2.04
- glycan array binding signal (z-score) [6]: 2.91
- glycan array binding signal (z-score) [7]: 2.99
- glycan array binding signal (z-score) [8]: 2.6
- glycan array binding signal (z-score) [9]: 3.78
- glycan array binding signal (z-score) [10]: 2.92
- glycan array binding signal (z-score) (Gal(a1-3)Gal(b1-4)Glc): -0.398
- glycan array binding signal (z-score) (Gal(a1-4)GlcNAc): -0.402
- glycan array binding signal (z-score) [11]: -0.041
- glycan array binding signal (z-score) (Gal(b1-4)Glc6S): -0.377
- glycan array binding signal (z-score) (Gal(b1-4)GlcNAc(b1-2)Man): 3.13
- glycan array binding signal (z-score) [12]: -0.44
- glycan array binding signal (z-score) [13]: -0.305
- glycan array binding signal (z-score) [14]: -0.304
- glycan array binding signal (z-score) [15]: -0.405
- glycan array binding signal (z-score) [16]: -0.069
- glycan array binding signal (z-score) (Gal3S4S(b1-4)GlcNAc): -0.425
- glycan array binding signal (z-score) (GalNAc3S(b1-4)GlcNAc): -0.449
- glycan array binding signal (z-score) (GalNAc6S(b1-4)GlcNAc): 3
- glycan array binding signal (z-score) [17]: -0.449
- glycan array binding signal (z-score) (GlcNAc(b1-6)GalNAc): 2.94
- glycan array binding signal (z-score) (Kdn(a2-3)Gal(b1-3)GalNAc): -0.362
- glycan array binding signal (z-score) [18]: -0.447
- glycan array binding signal (z-score) [19]: -0.452
- glycan array binding signal (z-score) [20]: -0.433
- glycan array binding signal (z-score) [21]: -0.449
- glycan array binding signal (z-score) [22]: -0.448
- glycan array binding signal (z-score) [23]: -0.449
- glycan array binding signal (z-score) [24]: -0.331
- glycan array binding signal (z-score) [25]: -0.388
- glycan array binding signal (z-score) [26]: -0.447
- glycan array binding signal (z-score) (Neu5Ac(a2-3)GalNAc): -0.435
- glycan array binding signal (z-score) (Neu5Ac(a2-6)Gal(b1-4)Glc): -0.421
- glycan array binding signal (z-score) [27]: -0.446
- glycan array binding signal (z-score) [28]: -0.368
- glycan array binding signal (z-score) [29]: -0.46
- glycan array binding signal (z-score) [30]: -0.378
- glycan array binding signal (z-score) (Neu5Ac(a2-6)GalNAc): 3.16
- glycan array binding signal (z-score) [31]: 3.12
- glycan array binding signal (z-score) [32]: -0.447
- glycan array binding signal (z-score) [33]: -0.447

From the supplement of paper PMC8728848
